Experimental findings from the supplement of paper PMC4709259 are described below.

Test [1] deals with Jurkat. The experiment in a line: mean cell size (FSC-A) relative to DMSO control (fraction of control); higher = larger cells. The following applies: 48 h. In a few lines:
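Jurkat cells seeded at 600 cells/µl were incubated 1 h, then exposed for 48h to the Enzo Screen-Well FDA Approved Drug Library v2.0 at 25µM in 0.9% (v/v) final DMSO. Drugs that cut counts below 20% of controls were diluted 10-fold and retested, down to 25nM. Cell count and mean cell size (forward scatter area) were read on an Accuri C6 flow cytometer, relative to solvent-only controls. Plates held 6-12 controls; values are means of 3 biological replicates.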

For test [2], the system named is Jurkat. The experiment in a line: cell count relative to DMSO control (fraction of control); higher = more cells (less growth inhibition). The following applies: 48 h.

Structures can show the parent of a compound that is named as a salt. ± gives the standard deviation.

`CN[C@H]1CC[C@@H](c2ccc(Cl)c(Cl)c2)c2ccccc21` [Sertraline·HCl] (concentration: 2.5 µM) yielded a mean cell size with Jurkat [1] of 1.008 ± 0.0063. The compound also yielded a cell count in the test on Jurkat [2] of 0.853 ± 0.12.

As to `NC(=O)Cc1cccc(C(=O)c2ccccc2)c1N` [Nepafenac] (concentration: 25 µM), in the test with Jurkat [1], the mean cell size is 0.934 ± 0.019. In addition, in the test with Jurkat [2], the cell count turned out to be 0.727 ± 0.025.

In the test on Jurkat [1], `CCOc1ccc2ccccc2c1C(=O)N[C@@H]1C(=O)N2[C@@H]1SC(C)(C)[C@@H]2C(=O)O` [Nafcillin·Na] (concentration: 25 µM) returned a mean cell size of 0.954 ± 0.025. For the same compound, in the test on Jurkat [2], the cell count turned out to be 0.569 ± 0.13.

For `NC(=O)c1ncn([C@@H]2O[C@H](CO)[C@@H](O)[C@H]2O)n1` [Ribavirin] (concentration: 25 µM), the mean cell size in the test on Jurkat [1] was determined as 0.9983 ± 0.0034. This compound yielded a cell count with Jurkat [2] of 0.625 ± 0.077.

In the case of `COc1cc(Cc2cnc(N)nc2N)cc(OC)c1OC` [Trimethoprim] (concentration: 25 µM), the mean cell size with Jurkat [1] came to 0.969 ± 0.039. The compound further had a cell count in the test on Jurkat [2] of 0.457 ± 0.11.

As to `CC(C)(C)NCC(O)COc1cccc2c1CC(O)C(O)C2` (stereo not given) [Nadolol] (concentration: 25 µM), the mean cell size with Jurkat [1] came out at 0.928 ± 0.041. The same compound returned a cell count in the test on Jurkat [2] of 0.487 ± 0.059.

For `Nc1nc(=O)[nH]cc1F` [Flucytosine] (concentration: 25 µM), the mean cell size in the test with Jurkat [1] came to 0.997 ± 0.035. The cell count in the test with Jurkat [2] came out at 0.919 ± 0.025.

In the test with Jurkat [1], `CC(C)(C)NC(=O)[C@@H]1C[C@@H]2CCCC[C@@H]2CN1C[C@@H](O)[C@H](Cc1ccccc1)NC(=O)[C@H](CC(N)=O)NC(=O)c1ccc2ccccc2n1` [Saquinavir Mesylate] (concentration: 25 µM) displayed a mean cell size of 0.963 ± 0.0039. The same compound came in with a cell count with Jurkat [2] of 0.648 ± 0.065.

As for `CC(=O)NO` [Acetohydroxamic Acid] (concentration: 25 µM), in the test on Jurkat [1], the mean cell size was found to be 1.02 ± 0.059. Besides, in the test with Jurkat [2], the cell count was 0.755 ± 0.016.

`CN(Cc1ccc(C(C)(C)C)cc1)Cc1cccc2ccccc12` [Butenafine·HCl] (concentration: 25 µM): in the test with Jurkat [1], the mean cell size stood at 0.97 ± 0.031. The cell count in the test on Jurkat [2] is 0.793 ± 0.076.

`CN1CCCC(n2nc(Cc3ccc(Cl)cc3)c3ccccc3c2=O)CC1` (stereo not given) [Azelastine·HCl] (concentration: 25 µM): the mean cell size in the test with Jurkat [1] came out at 0.923 ± 0.037. The compound also showed a cell count with Jurkat [2] of 0.457 ± 0.02.

Regarding `CC=CC1=C(C(=O)O)N2C(=O)[C@@H](NC(=O)[C@H](N)c3ccc(O)cc3)[C@H]2SC1` [Cefprozil] (concentration: 25 µM), in the test on Jurkat [1], the mean cell size stood at 0.951 ± 0.035. The same compound yielded a cell count in the test with Jurkat [2] of 1.06 ± 0.035.

Regarding `CC(N)C12CC3CC(CC(C3)C1)C2` (stereo not given) [Rimantadine·HCl] (concentration: 25 µM), the mean cell size in the test on Jurkat [1] came out at 1.02 ± 0.055. Moreover, the cell count with Jurkat [2] was 0.697 ± 0.067.

Compound `CCC(C)(C)C(=O)O[C@H]1C[C@@H](C)C=C2C=C[C@H](C)[C@H](CC[C@@H]3C[C@@H](O)CC(=O)O3)[C@H]21` [Simvastatin] (concentration: 25 µM) registered a mean cell size in the test on Jurkat [1] of 1.05 ± 0.054. For the same compound, the cell count in the test on Jurkat [2] is 0.698 ± 0.029.

The compound `O=C1CC2(CCCC2)CC(=O)N1CCCCN1CCN(c2ncccn2)CC1` [Buspirone·HCl] (concentration: 25 µM) came in with a mean cell size with Jurkat [1] of 0.9275 ± 0.0078. For the same compound, the cell count in the test on Jurkat [2] was 0.96 ± 0.097.

In the case of `CCCC1O[C@@H]2C[C@H]3[C@@H]4CCC5=CC(=O)C=C[C@]5(C)[C@H]4[C@@H](O)C[C@]3(C)[C@]2(C(=O)CO)O1` (stereo not given in full) [Budesonide] (concentration: 25 µM), the mean cell size in the test on Jurkat [1] turned out to be 0.945 ± 0.037. Besides, the cell count in the test with Jurkat [2] was found to be 0.799 ± 0.046.

`O=C1O[C@H]([C@@H](O)CO)C(O)=C1O` [L-Ascorbic Acid] (concentration: 25 µM) displayed a mean cell size with Jurkat [1] of 1 ± 0.029. Further, the cell count in the test on Jurkat [2] was found to be 0.836 ± 0.068.

In the case of `Nc1nc(=O)c2c([nH]1)NCC(CNc1ccc(C(=O)N[C@@H](CCC(=O)O)C(=O)O)cc1)N2C=O` (stereo not given in full) [Leucovorin Calcium Pentahydrate] (concentration: 25 µM), the mean cell size in the test on Jurkat [1] came out at 0.933 ± 0.041. Further, the cell count in the test on Jurkat [2] worked out at 1.05 ± 0.035.

Regarding `CN1CC2c3ccccc3Oc3ccc(Cl)cc3C2C1` (stereo not given) [Asenapine Maleate] (concentration: 25 µM), in the test with Jurkat [1], the mean cell size worked out at 0.938 ± 0.019. Moreover, the cell count in the test on Jurkat [2] was 0.935 ± 0.16.

Compound `OC[C@H]1O[C@@H](n2cnc3c2N=CNC[C@H]3O)C[C@@H]1O` [Pentostatin] (concentration: 25 µM) registered a mean cell size in the test on Jurkat [1] of 0.959 ± 0.029. In addition, in the test with Jurkat [2], the cell count came to 1.14 ± 0.024.

Consider `CCC(C)n1ncn(-c2ccc(N3CCN(c4ccc(OCC5COC(Cn6cncn6)(c6ccc(Cl)cc6Cl)O5)cc4)CC3)cc2)c1=O` (stereo not given) [Itraconazole] (concentration: 25 µM), for which the mean cell size in the test on Jurkat [1] was 1.11 ± 0.071. For the same compound, the cell count in the test on Jurkat [2] amounted to 0.323 ± 0.026.

Consider `Nc1ccc(O)c(C(=O)O)c1` [Mesalamine (5-Aminosalicylic Acid)] (concentration: 25 µM), for which the mean cell size with Jurkat [1] came out at 0.912 ± 0.019. Also, the cell count in the test with Jurkat [2] came out at 1 ± 0.046.

As for `CCC1=C[C@@H]2CN(C1)Cc1c([nH]c3ccccc13)[C@@](C(=O)OC)(c1cc3c(cc1OC)N(C)[C@H]1[C@@](O)(C(=O)OC)[C@H](OC(C)=O)[C@]4(CC)C=CCN5CC[C@]31[C@@H]54)C2` [Vinorelbine] (concentration: 250 nM), the mean cell size with Jurkat [1] came to 0.941 ± 0.031. Besides, in the test with Jurkat [2], the cell count amounted to 0.559 ± 0.048.

On to `CC(C(=O)O)c1ccc(-c2ccccc2)c(F)c1` (stereo not given) [Flurbiprofen] (concentration: 25 µM), for which the mean cell size with Jurkat [1] turned out to be 0.974 ± 0.032. In the test with Jurkat [2], this compound had a cell count of 0.881 ± 0.083.

In the test on Jurkat [1], `C#C[C@]1(O)CC[C@H]2[C@@H]3CCC4=CC(=O)CC[C@@H]4[C@H]3CC[C@@]21C` [Norethindrone] (concentration: 25 µM) yielded a mean cell size of 0.948 ± 0.024. Moreover, the cell count with Jurkat [2] is 0.901 ± 0.084.
